# From PubChem BioAssay
# “And” between values parts separate entries of the source, which are not always exact repeats. Equal values may be shown once. Inconclusive results are not listed. The source made the active and inactive calls. Unless noted, the limit is not given here; nearly all actives have AC50 up to about 26 µM.
# What was measured:
# [1] = viability loss in pontine glioma line – cell-based, SU-DIPG-XVII, MIPE5.0, CellTiter-Glo, qHTS, dose response (AID 1347060); conditions: CellTiter-Glo ATP luminescence;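 as to AC50: cells exposed to compound for 48 hours before viability readout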
# [2] = viability loss in pontine glioma line – cell-based, SU-DIPG-XIII, MIPE4.0, CellTiter-Glo, qHTS, dose response (AID 1347061; cut-off not given, nearly all actives have AC50 up to about 37 µM;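 also: cells exposed to compound for 48 hours before readout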); conditions: CellTiter-Glo ATP luminescence
# [3] = viability loss in pontine glioma line – cell-based, JHH-DIPG-1, MIPE4.0, CellTiter-Glo, qHTS, dose response (AID 1347062; cut-off not given, nearly all actives have AC50 up to about 27 µM;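 as to AC50: cells exposed to compound for two days before readout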); conditions: JHH-DIPG-1 viability, CellTiter-Glo ATP luminescence
# [4] = viability loss in pontine glioma line – cell-based, SU-DIPG-IV, MIPE4.0, CellTiter-Glo, qHTS, dose response (AID 1347063; cut-off not given, nearly all actives have AC50 up to about 30 µM;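 also: compound exposure lasted 48 hours before the viability readout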); conditions: CellTiter-Glo ATP luminescence
# [5] = viability loss in pontine glioma line – cell-based, SU-DIPG-XIII, MIPE5.0, CellTiter-Glo, qHTS, dose response (AID 1347064; cut-off not given, nearly all actives have AC50 up to about 23 µM;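 as to AC50: cells exposed to compound for 48 hours before the viability read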); conditions: CellTiter-Glo ATP luminescence
# [6] = viability loss in pontine glioma line – cell-based, SU-DIPG-XXV, MIPE5.0, CellTiter-Glo, qHTS, dose response (AID 1347065); conditions: CellTiter-Glo ATP luminescence;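 also: cells exposed to compound for 48 hours before ATP readout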
# [7] = growth inhibition of DIPG cells – cell-based, MIPE4.0 library, CellTiter-Glo luminescence, qHTS (AID 1347066; cut-off not given, nearly all actives have AC50 up to about 30 µM;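 also: cells exposed to compound for 48 hours before readout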); conditions: SU-DIPG-VI viability, CellTiter-Glo ATP luminescence
# [8] = JHH-DIPG-1 glioma cell viability, MIPE5.0 library, CellTiter-Glo luminescence, qHTS (AID 1347067); conditions: JHH-DIPG-1 glioma viability, CellTiter-Glo ATP luminescence;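 also: cells exposed to compound for 48 hours before readout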
# [9] = growth inhibition of DIPG cells – cell-based, MIPE5.0 library, qHTS (AID 1347068; cut-off not given, nearly all actives have IC50 up to about 30 µM;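 as to IC50: cells exposed to compound for 48 hours before viability readout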); conditions: SU-DIPG-XXV viability
# [10] = viability loss with induced miR-34 in A549 – imaging, A549 dox-inducible miR-34, nuclei and caspase counts, primary screen (AID 1347080;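 active = compounds whose cell count with miR-34 switched on is under 0.7 times the count with it off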); conditions: A549 miR-34 inducible, Hoechst nuclei count, 48 h
# [11] = MELAS cybrid and Rieske KO viability enhancers – cell-based, MELAS cybrids, Rieske KO mouse fibroblasts, CellTiter-Glo, primary screen (AID 1508586;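 active = mean z-score across replicates of 1.96 or higher in either the MELAS or the Rieske mutant cell line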;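 also: z relative to plate mean and SD of compound and empty wells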); conditions: low glucose
# [12] = growth inhibition, single agent or in combination, cell-based, chromothripsis tumors, cisplatin or BGB combos (AID 1671449; in the data active = inhibition above about 80%;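 also: cells exposed for 96 hours; 0% = vehicle DMSO and 100% = killing by high DMSO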); conditions: LFS_MB_P medulloblastoma cells
# [13] = growth inhibition, single agent and combos, cell-based, chromothripsis tumors, cisplatin or BGB combos (AID 1671450; in the data active = inhibition above about 80%;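 also: cells exposed to compound for four days; 0% = vehicle DMSO and 100% = cell killing by high DMSO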); conditions: HDN33 neuroblastoma cells, stronger effect = higher value
# [14] = growth inhibition, single agents and combos, ICB984, cell-based, cisplatin or BGB combos, synergistic combos for chromothripsis tumors (AID 1671451; call rule not given here;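 also: cells exposed for 96 hours before readout; 0% = vehicle DMSO and 100% = killing by high DMSO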); conditions: ICB984 medulloblastoma cells, drug combinations, stronger effect = higher value
# [15] = growth inhibition, single agents and combos, HTB85, cell-based, BGB or cisplatin IC20 combos, synergistic combos for chromothripsis tumors (AID 1671453; in the data active = inhibition above about 80%;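 also: cells exposed for 96 hours before readout; 0% = vehicle DMSO and 100% = high DMSO killing control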); conditions: HTB85 osteosarcoma cells, drug combinations, stronger effect = higher value
# [16] = growth inhibition, MDA-MB-436, cell-based, BGB or cisplatin combos, synergistic combos for chromothripsis tumors (AID 1671458; call rule not given here;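 also: cells exposed for 96 hours; 0% = vehicle DMSO and 100% = killing by high DMSO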); conditions: MDA-MB-436 breast carcinoma growth inhibition, drug combinations, stronger effect = higher value
# [17] = BT084 cell growth, single and combined drugs, ICGC_MB145, cisplatin and BGB IC40 combos (AID 1671461; in the data active = inhibition above about 80%;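 also: cells exposed to drugs for 96 hours; 0% = vehicle DMSO and 100% = high DMSO full killing control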); conditions: BT084 medulloblastoma cells, drug combinations, stronger effect = higher value
# [18] = RCMB18 cell growth, single agent and combined, cisplatin and BGB IC40 combos (AID 1671462; in the data active = inhibition above about 80%;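 also: cells exposed to compound for four days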); conditions: RCMB18 medulloblastoma cells, stronger effect = higher value
# [19] = compounds altering HSF1 focus formation in cells – imaging, Selleck Cancer Library (AID 1347162; in the data active = plate-normalised HSF1 focus index below about 0.46); conditions: human cells, HSF1 nuclear foci imaging, at 10 µM; SSMD: measured here: HSF1 foci SSMD mean; cell count: measured here: cell number; plate-normalised HSF1 focus index: stronger effect = lower value
# [20] = stronger effect = lower value, cell number ratio, induced over uninduced
# [21] = measured here: relative caspase fold change +Dox/-Dox
# [22] = measured here: total cells with miR-34 induction, stronger effect = lower value
# [23] = measured here: total cells without miR-34 induction
# [24] = MELAS cybrid survival, CellTiter-Glo 48 h, stronger effect = higher value
# [25] = Rieske KO mouse fibroblast survival, CellTiter-Glo 72 h
smiles,measurement,setting,value
Cc1ccc(O)c(C(CCN(C(C)C)C(C)C)c2ccccc2)c1 (centres undefined),outcome,[1],inactive
same,outcome,[2],inactive
same,outcome,[3],inactive
same,outcome,[4],inactive
same,outcome,[5],inactive
same,outcome,[6],inactive
same,outcome,[7],inactive
same,outcome,[8],inactive
same,outcome,[9],inactive
same,fold change,[10]; [20],0.945 (inactive) and 0.96 (inactive) and 0.87 (inactive)
same,fold change,[10]; [21],1.69 and 0.719 and 5.48
same,cell count,[10]; [22],8130 and 7320 and 11700
same,cell count,[10]; [23],8600 and 7630 and 13400
same,z-score,[11]; [24],-0.247 (inactive)
same,z-score,[11]; [25],-0.0904
Nc1ncnc2c1c(-c1cnc3[nH]ccc3c1)nn2C1CCCC1,AC50,[1],934 nM (active)
same,AC50,[2],3720 nM (active)
same,AC50,[3],6620 nM (active)
same,AC50,[4],296 nM (active)
same,AC50,[5],1320 nM (active)
same,AC50,[6],661 nM (active)
same,AC50,[7],4690 nM (active)
same,AC50,[8],1660 nM (active)
same,IC50,[9],1660 nM (active)
same,fold change,[10]; [20],0.933 (inactive)
same,fold change,[10]; [21],0.447
same,cell count,[10]; [22],1360
same,cell count,[10]; [23],1460
same,z-score,[11]; [24],2.61 (active)
same,z-score,[11]; [25],-3.58
same,inhibition,"[12]; at 0.5 µM, stronger effect = higher value",-21.6% (inactive)
same,inhibition,"[12]; measured here: combination with BGB IC20, at 0.005 µM",-12.8%
same,inhibition,"[12]; measured here: combination with BGB IC40, at 0.005 µM",-34.4%
same,inhibition,"[12]; measured here: combination with BGB IC40, at 0.05 µM",-33.1%
same,inhibition,"[12]; measured here: combination with cisplatin, at 0.5 µM, stronger effect = higher value",-37.9%
same,inhibition,"[12]; measured here: combination with cisplatin, at 5 µM, stronger effect = higher value",101%
same,inhibition,"[13]; BGB combo, at 5 µM",93.7%
same,inhibition,[13]; at 0.5 µM,34.8% (inactive)
same,inhibition,"[13]; cisplatin combo, at 5 µM",89.8%
same,inhibition,"[13]; measured here: with BGB IC20 combination, at 0.5 µM",27.9%
same,inhibition,"[13]; measured here: with cisplatin IC20 combination, at 0.5 µM",38.9%
same,inhibition,"[13]; single agent, at 5 µM",94.1%
same,inhibition,"[14]; BGB IC20 combo, at 0.005 µM",3.47%
same,inhibition,"[14]; BGB IC40 combo, at 0.005 µM",0.136%
same,inhibition,"[14]; BGB IC40 combo, at 0.05 µM",75.2%
same,inhibition,[14]; at 0.5 µM,-26.8% (inactive)
same,inhibition,"[14]; cisplatin combo, at 0.05 µM",74.3%
same,inhibition,"[14]; cisplatin combo, at 0.5 µM",-46.2%
same,inhibition,"[14]; cisplatin combo, at 5 µM",-4.06%
same,inhibition,"[14]; measured here: 5 uM single agent, at 5 µM",-4.21%
same,inhibition,[15]; at 0.5 µM,49.5% (inactive)
same,inhibition,"[15]; measured here: with BGB IC20, at 0.5 µM",55.4%
same,inhibition,"[15]; measured here: with BGB IC20, at 5 µM",97.6%
same,inhibition,"[15]; measured here: with cisplatin IC20, at 0.5 µM",38.8%
same,inhibition,"[15]; measured here: with cisplatin IC20, at 5 µM",94.1%
same,inhibition,"[15]; single agent, at 5 µM",95.9%
same,inhibition,[16]; at 0.5 µM,-11.6% (inactive)
same,inhibition,"[16]; measured here: BGB combination, at 0.5 µM",0.573%
same,inhibition,"[16]; measured here: BGB combination, at 5 µM",42.9%
same,inhibition,"[16]; measured here: cisplatin combination, at 0.5 µM",-39.3%
same,inhibition,"[16]; measured here: cisplatin combination, at 5 µM",36.2%
same,inhibition,[17]; at 0.5 µM,26.7% (inactive)
same,inhibition,"[17]; cisplatin combination, at 0.5 µM",42.3%
same,inhibition,"[17]; cisplatin combination, at 5 µM",38.7%
same,inhibition,"[17]; measured here: BGB IC40 combination 0.05 uM, at 0.05 µM",-23%
same,inhibition,"[17]; single agent, at 5 µM",59.1%
same,inhibition,[18]; at 0.5 µM,1.21% (inactive)
same,inhibition,"[18]; cisplatin combo, at 5 µM",73.6%
same,inhibition,"[18]; measured here: BGB IC40 combination, at 0.05 µM",-7.03%
same,inhibition,"[18]; measured here: combination with cisplatin, at 0.5 µM",-23.9%
same,inhibition,"[18]; single agent, at 5 µM",64.6%
C=CC(=O)Nc1cccc(Oc2nc(Nc3ccc(N4CCN(C)CC4)cc3)ncc2Cl)c1,AC50,[1],468 nM (active)
same,AC50,[2],13200 nM (active)
same,AC50,[3],1660 nM (active)
same,AC50,[4],2090 nM (active)
same,AC50,[5],1320 nM (active)
same,AC50,[6],372 nM (active)
same,AC50,[7],18700 nM (active)
same,AC50,[8],1180 nM (active)
same,IC50,[9],525 nM (active)
same,fold change,[10]; [20],0.981 (inactive)
same,fold change,[10]; [21],0.779
same,cell count,[10]; [22],1580
same,cell count,[10]; [23],1610
same,z-score,[11]; [24],1.07 (inactive)
same,z-score,[11]; [25],0.326
NC(=NCCCCCCN=C(N)N=C(N)Nc1ccc(Cl)cc1)N=C(N)Nc1ccc(Cl)cc1,AC50,[1],9340 nM (active)
same,AC50,[2],4180 nM (active)
same,AC50,[3],14800 nM (active)
same,AC50,[4],18700 nM (active)
same,AC50,[5],8330 nM (active)
same,AC50,[6],9340 nM (active)
same,AC50,[7],13200 nM (active)
same,AC50,[8],11800 nM (active)
same,IC50,[9],14800 nM (active)
same,fold change,[10]; [20],0.848 (inactive)
same,fold change,[10]; [21],0.439
same,cell count,[10]; [22],1370
same,cell count,[10]; [23],1620
same,z-score,[11]; [24],-0.252 (inactive)
same,z-score,[11]; [25],0.00983
CCS(=O)(=O)c1cccc(-c2cc(C(=O)NC3CCN(C)CC3)c(C)c3[nH]c4ncc(C)cc4c23)c1,AC50,[1],590 nM (active)
same,AC50,[2],2960 nM (active)
same,AC50,[3],2640 nM (active)
same,AC50,[4],5260 nM (active)
same,AC50,[5],1480 nM (active)
same,AC50,[6],590 nM (active)
same,AC50,[7],8330 nM (active)
same,AC50,[8],1480 nM (active)
same,IC50,[9],1480 nM (active)
same,fold change,[10]; [20],1.06 (inactive)
same,fold change,[10]; [21],0.946
same,cell count,[10]; [22],1160
same,cell count,[10]; [23],1090
same,z-score,[11]; [24],2.57 (active)
same,z-score,[11]; [25],-0.249
C=C1C(=O)O[C@@H]2[C@H]3O[C@]3(C)CC/C=C(\C)CC[C@@H]12,AC50,[1],9340 nM (active)
same,AC50,[2],16600 nM (active)
same,AC50,[3],14800 nM (active)
same,AC50,[4],7430 nM (active)
same,AC50,[5],4680 nM (active)
same,AC50,[6],7420 nM (active)
same,AC50,[7],3720 nM (active)
same,AC50,[8],6610 nM (active)
same,IC50,[9],16600 nM (active)
same,fold change,[10]; [20],0.927 (inactive) and 0.781 (inactive)
same,fold change,[10]; [21],1.09 and 1.49
same,cell count,[10]; [22],4920 and 316
same,cell count,[10]; [23],5310 and 404
same,z-score,[11]; [24],2.28 (active)
same,z-score,[11]; [25],-0.174
COc1cc2ncnc(Nc3ccc(F)c(Cl)c3)c2cc1NC(=O)/C=C/CN1CCCCC1,AC50,[1],14800 nM (active)
same,outcome,[2],inactive
same,AC50,[3],18700 nM (active)
same,AC50,[4],20900 nM (active)
same,AC50,[5],18600 nM (active)
same,AC50,[6],9340 nM (active)
same,AC50,[7],20900 nM (active)
same,IC50,[9],10500 nM (active)
same,SSMD,[19],1.69
same,cell count,[19],6970
same,plate-normalised HSF1 focus index,[19],1.09 (inactive)
CN(C)CCN(C)C(=O)c1ccc(NC(=O)Nc2ccc(-c3nc(N4CCOCC4)c4ccn(CC(F)(F)F)c4n3)cc2)cc1,AC50,[1],235 nM (active)
same,AC50,[2],743 nM (active)
same,AC50,[3],469 nM (active)
same,AC50,[4],33.2 nM (active)
same,AC50,[5],742 nM (active)
same,AC50,[6],332 nM (active)
same,AC50,[7],662 nM (active)
same,AC50,[8],1480 nM (active)
same,SSMD,[19],1.02
same,cell count,[19],7060
same,plate-normalised HSF1 focus index,[19],1.06 (inactive)
CC(C)(O)c1cc2nc(-c3cnc(N)nc3)nc(N3CCOCC3)c2s1,AC50,[1],1180 nM (active)
same,AC50,[2],590 nM (active)
same,AC50,[3],833 nM (active)
same,AC50,[4],52.6 nM (active)
same,AC50,[5],1050 nM (active)
same,AC50,[6],417 nM (active)
same,AC50,[7],148 nM (active)
same,IC50,[9],1180 nM (active)
CN(C)C(N)=NC(=N)N,outcome,[1],inactive
same,outcome,[2],inactive
same,outcome,[3],inactive
same,outcome,[4],inactive
same,outcome,[5],inactive
same,outcome,[6],inactive
same,outcome,[7],inactive
same,outcome,[9],inactive
